The supplement of paper PMC13380429

Tests used:
[1] = system: Vero E6 infected with SARS-CoV-2; assay: morphology score (similarity to uninfected cells); higher = more like uninfected cells; conditions: 24 h
[2] = system: Vero E6 infected with SARS-CoV-2; assay: SARS-CoV-2 infection rate relative to infected DMSO; higher = more infection, active = 60 or less; conditions: 24 h

SMILES | morphology score [1] | SARS-CoV-2 infection rate [2]
O=C(CNC(=O)c1cccc(C(F)(F)F)c1)N[C@@H]1CCN(Cc2ccc(Cl)cc2)C1 [teijin-compound-1] (10 µM) | -0.116 | 103% (inactive)
Clc1ccc(Nc2nnc(Cc3ccncc3)c3ccccc23)cc1 [vatalanib] (10 µM) | 0.199 | 96% (inactive)
CC1(C)O[C@@H]2[C@@H](CO[C@@]3(COS(N)(=O)=O)OC(C)(C)O[C@@H]23)O1 [topiramate] (10 µM) | 0.00625 | 102% (inactive)
CCc1ccc(OCc2ccccc2C(=O)Nc2ccc3nc(C)cc(N)c3c2)cc1 (0.833333 µM) | 0.313 | 89% (inactive)
CC(C)c1cc(C(C)C)c(CC(=O)NS(=O)(=O)Oc2c(C(C)C)cccc2C(C)C)c(C(C)C)c1 [avasimibe] (10 µM) | 0.0222 | 110% (inactive)
CCCCCCCCNC(C)C(O)c1ccc(SC(C)C)cc1 (configuration not stated) [suloctidil] (10 µM) | 0.834 | 21.5% (active)
COc1cc(OC)c2c(=O)[nH]c(-c3cc(C)c(OCCO)c(C)c3)nc2c1 [apabetalone] (0.833333 µM) | 0.0872 | 106% (inactive)
COC(=O)c1ccc(N2CCN(C)CC2)c(NC(=O)c2cccc(OC)c2)c1 (10 µM) | 0.142 | 105% (inactive)
O=C(O)CN1C(=O)c2cccc3cccc(c23)C1=O [alrestatin] (10 µM) | 0.0519 | 106% (inactive)
O[C@H]1CC[C@H](Nc2ncc3nc(Nc4c(F)cc(F)cc4F)n([C@H]4CCOC4)c3n2)CC1 (0.833333 µM) | 0.103 | 101% (inactive)
O=C(NCc1cccc(O)c1)Nc1nc(-c2ccncc2)cs1 (10 µM) | 0.392 | 97.8% (inactive)
CC(C)[C@@H](C)/C=C/[C@@H](C)[C@H]1CC[C@H]2/C(=C/C=C3\C[C@@H](O)CC[C@@H]3C)CCC[C@]12C [dihydrotachysterol] (10 µM) | 0.121 | 106% (inactive)
CCN1CCC(n2cc(CNc3cc(Cl)c4ncc(C#N)c(Nc5ccc(F)c(Cl)c5)c4c3)nn2)CC1 [cot-inhibitor-2] (10 µM) | 0.683 | 40.5% (active)
c1ccc2sc(SN3CCOCC3)nc2c1 [N-oxydiethylenebenzothiazole-2-sulfenamide] (10 µM) | -0.00631 | 104% (inactive)
CCN1CCC[C@H]1CNC(=O)c1c(OC)ccc(Br)c1OC [remoxipride] (10 µM) | 0.159 | 98.5% (inactive)
Cc1cc(-c2nncc3c(C(C)(C)C)c(OCc4ncnn4C)nn23)no1 (10 µM) | 0.149 | 95% (inactive)
CN1CCCN=C1COC(=O)C(O)(c1ccccc1)C1CCCCC1 (configuration not stated) [oxyphencyclimine] (10 µM) | 0.0243 | 101% (inactive)
Nc1ccc(S(=O)(=O)Nc2ccc(Cl)nn2)cc1 [sulfachlorpyridazine] (10 µM) | 0.104 | 108% (inactive)
C#C[C@]1(O)CC[C@H]2[C@@H]3CCC4=CC(=O)CC[C@@H]4[C@H]3CC[C@@]21C [Norethindrone (Norethisterone)] (10 µM) | -0.0201 | 112% (inactive)
CC(C)C1=C2[C@H]3CC[C@@H]4[C@@]5(C)CC[C@H](OC(=O)CC(C)(C)C(=O)O)C(C)(C)[C@@H]5CC[C@@]4(C)[C@]3(C)CC[C@@]2([C@@H](O)CN(CCN(C)C)Cc2ccc(Cl)cc2)CC1=O (10 µM) | 0.203 | 96% (inactive)
CCN(CC)CC#CCOC(=O)C(O)(c1ccccc1)C1CCCCC1 (configuration not stated) [oxybutynin] (10 µM) | 0.299 | 98% (inactive)
C[C@]12CC[C@H](O)C[C@H]1CC[C@@H]1[C@@H]2C[C@@H](O)[C@]2(C)[C@@H](C3=CC(=O)OC3)CC[C@]12O [digoxigenin] (0.833333 µM) | -0.000579 | 99.5% (inactive)
O=CN1CCC(C(=O)NCCN2CCC(=C3c4ccccc4C=Cc4ccccc43)CC2)CC1 (10 µM) | 0.0149 | 100% (inactive)
Cc1csc(NC(=O)CSc2ccc(-c3ccccc3)nn2)n1 (10 µM) | 0.49 | 68.5% (inactive)
COc1ccsc1CNCC[C@@]1(c2ccccn2)CCOC2(CCCC2)C1 (10 µM) | -0.0456 | 103% (inactive)
CC[C@H]1[C@@H]2C[C@H]3[C@@H]4N(C)c5ccccc5[C@]45C[C@@H]([C@@H]2[C@H]5O)N3[C@@H]1O [ajmaline] (10 µM) | -0.0982 | 106% (inactive)
